Pf growth 48h: P. falciparum growth inhibition at 48 hours (one generation). actives 5.9% (n = 310,000). AID 504832. Potency, µM (top dose mostly 28.7 µM), usual class: inhibitors. P. falciparum luciferase growth in erythrocytes, 48 h
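Read-out is firefly luciferase luminescence from an integrated reporter in P. falciparum, so falling signal marks reduced parasite growth. Infected erythrocytes were at 2% hematocrit and 0.1% parasitemia (final) in Albumax-supplemented RPMI 1640.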
Cycloheximide cs: affects cycloheximide protein synthesis inhibition readout, counter-screen; cell reporter, cycloheximide protein synthesis inhibition counterscreen; max response, %; actives 12% (n = 300,000); in the data active means max response mostly above about 13%, no sharp cut-off; inactive means mostly below about 14%; further: read at 38.3 µM for the half of the compounds with a filed dose
Pf growth 96h: P. falciparum growth inhibition at 96 hours; P. falciparum luciferase reporter growth, 96 h; actives 6.9% (n = 320,000); Potency, µM (top dose mostly 28.7 µM), usual class: inhibitors
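Two parasite generations (96 h, 37 C, 5% CO2) of compound exposure in infected erythrocytes (0.05% parasitemia, 2% hematocrit). Luciferase-reporter P. falciparum; decreased luminescence indicates inhibited growth, aimed at apicoplast-acting delayed death.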
HCMV antiviral: blocks human cytomegalovirus replication; HFF cells, HCMV-luciferase reporter, 72 h; stronger effect = lower value; activity change, negative = inhibition, % at 57.5 µM; actives 4.5% (n = 410,000); in the data active means activity change below about -60%; inconclusive means no clear call, values can overlap the other calls; inactive means above about -39%
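After 16 h attachment at 37C, HFF cells received test compound and HCMV-luciferase (1 PFU/cell); reporter luminescence read 72 h later, data normalized against buffer-only and known inhibitor Salinomycin.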
Shiga inhibitor: inhibitors of Shiga toxin in Vero cells | inhibition, % at 38.7 µM | Vero cells, Shiga toxin protein synthesis inhibition reporter | actives 9.2% (n = 290,000) | AID 2315; in the data active means inhibition mostly above about 28%, no sharp cut-off; inactive means mostly below about 43%
HCV inhibitor: blocks hepatitis C virus; Huh7.5.1 HCVcc-Cre infection, luciferase reporter, 44 h; actives 3.4% (n = 340,000); AID 651820; Potency, µM (series often up to 41.8 µM), actives largely listed as inhibitors
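Reporter virus HCVcc-Cre (~0.5 moi) infects cells exposed to compound; seeding density 1,000 cells/well with 4 h settling beforehand. Luminescence, 15 sec read, taken 44 h post-infection following a 15 min RT substrate incubation.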
Hits are given with their value. Sampled rows, rich in hits. Any-hit rate of the full collection: about 21%. Unless noted, the call rests on the fitted dose curve; in most records, active means well fitted inhibition curve with a large enough effect; inconclusive means small, poorly fitted or top-dose-only effect, or another doubt; inactive means no such curve, though single readings can be large or run the other way.

CC(C)=CCN1CCN(Cc2cccn2-c2nccs2)CC1CCO (centres undefined) was read as Pf growth 48h inactive, Cycloheximide cs inactive, Pf growth 96h 10µM, HCMV antiviral inactive, Shiga inhibitor inactive and HCV inhibitor inactive.
CCCN(CCC)C(=O)COc1cc(=O)n(CC)c2ccccc12 was read as Pf growth 48h inactive, Cycloheximide cs inactive, Pf growth 96h inconclusive, HCMV antiviral inactive, Shiga inhibitor inactive and HCV inhibitor inactive.
For CCOc1ccc(N=C2NN=C(c3cc(C)n(CC4CCCO4)c3C)CS2)cc1 (centres undefined) the results were Pf growth 48h inconclusive, Cycloheximide cs inactive, Pf growth 96h 2.1µM, HCMV antiviral inactive, Shiga inhibitor inactive and HCV inhibitor inconclusive.
For Nc1nnc(SCc2nnc(-c3ccccc3)o2)s1 the results were Pf growth 48h inactive, Cycloheximide cs inactive, Pf growth 96h inconclusive, HCMV antiviral inactive, Shiga inhibitor inactive and HCV inhibitor inactive.
CC(=O)NC(c1ccc(F)cc1)c1cccnc1 (centres undefined) was read as Pf growth 48h inactive, Cycloheximide cs inactive, Pf growth 96h inconclusive, HCMV antiviral inactive, Shiga inhibitor inactive and HCV inhibitor inactive.
`COc1ccc(OC)c(-c2cnc(OC(C)(C)C)nc2OC(C)(C)C)c1` gave Pf growth 48h 12µM, Cycloheximide cs inactive, Pf growth 96h 10µM, HCMV antiviral inactive, Shiga inhibitor inactive and HCV inhibitor inactive.
For Cc1ccc(NCc2ccccc2OCc2ccccc2F)cc1 the results were Cycloheximide cs 18, Pf growth 96h inconclusive, HCMV antiviral inactive, Shiga inhibitor 27 and HCV inhibitor inactive.
CCOc1ccc(C(=O)Nc2nnn(CC)n2)cc1 was read as Pf growth 48h inactive, Cycloheximide cs 36, HCMV antiviral inactive, Shiga inhibitor 75 and HCV inhibitor inactive.
CCC(=O)c1ccc(OCc2ccc(C(=O)OC)cc2)cc1 was read as Pf growth 48h inactive, Cycloheximide cs 113, Pf growth 96h inactive, HCMV antiviral inactive, Shiga inhibitor 100 and HCV inhibitor inactive.
`CC(=O)c1ccc(OCCCOc2cccc3cccnc23)cc1` gave Pf growth 48h inconclusive, Cycloheximide cs inactive, Pf growth 96h inactive, HCMV antiviral inactive, Shiga inhibitor inactive and HCV inhibitor inactive.
`S=C(NCC1CCCO1)Nc1ccccc1` (centres undefined) gave Pf growth 48h inactive, Cycloheximide cs inactive, Pf growth 96h inactive, HCMV antiviral inactive, Shiga inhibitor inactive and HCV inhibitor inactive.
Screening CN(Cc1ccccc1F)C(=O)CNC(=O)Cc1cccc2ccccc12 returned Pf growth 48h inconclusive, Cycloheximide cs inactive, Pf growth 96h inconclusive, HCMV antiviral inactive, Shiga inhibitor inactive and HCV inhibitor inactive.
Screening Cn1c(SCc2nc(-c3ccccc3)no2)nnc1-c1ccco1 returned Pf growth 48h inactive, Cycloheximide cs inactive, Pf growth 96h inactive, HCMV antiviral inactive, Shiga inhibitor inactive and HCV inhibitor inactive.
COc1ccccc1N1CCN(C2CCCN(C(=O)CCc3ccccn3)C2)CC1 (centres undefined) was read as Pf growth 48h inactive, Cycloheximide cs inactive, Pf growth 96h inactive, HCMV antiviral inactive and Shiga inhibitor inactive.
N#Cc1nn(-c2c(Cl)cc(C(F)(F)F)cc2Cl)c(N)c1S(=O)C(F)(F)F (centres undefined) was read as Pf growth 48h 1.9µM, Cycloheximide cs inactive, Pf growth 96h inactive, HCMV antiviral inactive and Shiga inhibitor inactive.
N#Cc1c(NC(=O)c2ccco2)sc2c1CCC2 was read as Pf growth 48h inconclusive, Cycloheximide cs inactive, Pf growth 96h inconclusive, HCMV antiviral inactive, Shiga inhibitor inactive and HCV inhibitor inactive.
Screening O=C(CSc1nc2ccccc2c(=O)n1NC(=O)c1ccccc1)c1ccccc1 returned Pf growth 48h inactive, Cycloheximide cs 40.8, Pf growth 96h inactive, HCMV antiviral inactive, Shiga inhibitor 73.7 and HCV inhibitor inactive.
COc1ccc(C(=O)Nc2ccc(NC(=O)C3CCCCC3)nc2)cc1 was read as Pf growth 48h inactive, Cycloheximide cs inactive, Pf growth 96h inconclusive, HCMV antiviral inactive, Shiga inhibitor inactive and HCV inhibitor inactive.
For C/C(=N\NC(=O)CSc1nc(C)cc(C)n1)c1cccc([N+](=O)[O-])c1 the results were Pf growth 48h inactive, Cycloheximide cs inactive, Pf growth 96h inactive, HCMV antiviral inactive, Shiga inhibitor inactive and HCV inhibitor inactive.
For CC(C)CC(COCc1cccc(Cl)c1)N1CCN(C(=O)c2ccc(C(F)(F)F)cc2)CCC1=O (centres undefined) the results were Pf growth 48h 13µM, Cycloheximide cs inactive, Pf growth 96h 7.4µM, HCMV antiviral inactive, Shiga inhibitor inactive and HCV inhibitor inactive.
Screening Cc1cc(NC(=O)CS(=O)(=O)c2cn(Cc3cccc(F)c3)c3ccccc23)no1 returned Cycloheximide cs inactive, Pf growth 96h inconclusive, HCMV antiviral inactive, Shiga inhibitor inactive and HCV inhibitor inconclusive.
CC(=O)N1CCOc2ccc(S(=O)(=O)N(C)c3cccc(C)c3)cc21 was read as Pf growth 48h inactive, Cycloheximide cs inactive, Pf growth 96h inactive, HCMV antiviral inactive, Shiga inhibitor inactive and HCV inhibitor inconclusive.
For O=C(Nc1cccc(Cl)c1)Nc1cccc(C(=O)O)c1 the results were Pf growth 48h inactive, Cycloheximide cs 35, Pf growth 96h inactive, HCMV antiviral inactive, Shiga inhibitor 76 and HCV inhibitor inactive.
Screening CC(C)Cc1ccc(/C=C/C(=O)N2CCCCC2)cc1 returned Pf growth 48h inactive, Cycloheximide cs 43, Pf growth 96h inactive, HCMV antiviral inactive, Shiga inhibitor 67 and HCV inhibitor inactive.
Cc1c(C(=O)Nc2ccccc2[N+](=O)[O-])csc1-c1ccccc1 was read as Pf growth 48h inactive, Cycloheximide cs 34.5, Pf growth 96h inactive, HCMV antiviral inactive, Shiga inhibitor 96.9 and HCV inhibitor inconclusive.
`CCCc1nn(C)c(C(=O)Nc2ccc(Cl)cc2)c1Cl` gave Pf growth 48h inactive, Cycloheximide cs 25, Pf growth 96h inactive, HCMV antiviral inactive, Shiga inhibitor inactive and HCV inhibitor inactive.
CCSc1nnc(-c2ccncc2)o1 was read as Pf growth 48h inactive, Cycloheximide cs inactive, Pf growth 96h inactive, HCMV antiviral inactive, Shiga inhibitor inactive and HCV inhibitor inactive.
c1ccc(CN2CCC(=NNc3nc4ccccc4[nH]3)CC2)cc1 was read as Pf growth 48h inactive, Cycloheximide cs 33, Pf growth 96h inconclusive, HCMV antiviral inactive, Shiga inhibitor inactive and HCV inhibitor inactive.
Screening COc1cccc2sc(NNC(=O)C3COc4ccccc4O3)nc12 (centres undefined) returned Pf growth 48h inactive, Cycloheximide cs inactive, Pf growth 96h inactive, HCMV antiviral inactive, Shiga inhibitor inactive and HCV inhibitor inactive.
Screening COCCC(=O)N1CCC(Oc2ccc(C(=O)NCCc3ccccn3)cc2)CC1 returned Pf growth 48h inactive, Cycloheximide cs inactive, Pf growth 96h inactive, HCMV antiviral inactive, Shiga inhibitor inactive and HCV inhibitor inactive.
N#C/C(=C/c1ccc(N2CCCCCC2)o1)c1cccc(F)c1 was read as Pf growth 48h inactive, Cycloheximide cs inactive, HCMV antiviral -80.8, Shiga inhibitor inactive and HCV inhibitor inconclusive.
`NC(=O)C1(N2CCCCC2)CCN(CC(=O)Nc2cc(Cl)ccc2Cl)CC1` gave Pf growth 48h 12µM, Cycloheximide cs inactive, Pf growth 96h inactive, HCMV antiviral inactive, Shiga inhibitor inactive and HCV inhibitor inconclusive.
Screening O=C(/C=C/c1ccccc1Cl)NCc1ccccc1 returned Pf growth 48h inactive, Cycloheximide cs 29, Pf growth 96h inactive, HCMV antiviral inactive, Shiga inhibitor 51 and HCV inhibitor inconclusive.
For O=C(O)CN1C(=O)/C(=C\c2cn(-c3ccccc3)nc2-c2ccccc2)SC1=S the results were Pf growth 48h inactive, Cycloheximide cs inactive, Pf growth 96h inconclusive, Shiga inhibitor inactive and HCV inhibitor inactive.
